Source: PubChem BioAssay AID1159580 (chemical genetic matrix, 2015)
“And” between values parts separate entries of the source, which are not always exact repeats. Equal values may be shown once. Among all 5,500 compounds or so, about 2,000 (36%) were called active. Another 18% or so got no clear call; they are omitted. Cut-off read from the data, not from the text of the source: active = normalized growth mostly below about 0.91 (no sharp cut-off); inconclusive = no clear call, values can overlap the other calls; inactive = mostly above about 0.92. Some of the results follow.

Experiment: chemical genetic growth profiling, strain panel (AID 1159580);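 note: tested at 20 µM; growth read once vehicle control cultures reached saturation at 30 °C; 1 = growth at the plate median or of vehicle wells; lower values mean less growth of the strain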
Conditions: S. cerevisiae deletion strains, growth OD

Measured: normalized growth

CC(=O)NO
active: locus YBR021W, strain FUR4, stronger effect = lower value 0.604
inactive: locus YAL013W, strain DEP1, stronger effect = lower value 0.955 | locus YAL021C, strain ccr4, stronger effect = lower value 0.968 | locus YAL026C, strain drs2, stronger effect = lower value 0.997 | locus YAL030W, strain snc1, stronger effect = lower value 0.99 | locus YBL061C, strain skt5, stronger effect = lower value 0.969 | locus YBR009C, strain hhf1, stronger effect = lower value 0.942 | locus YBR023C, strain chs3, stronger effect = lower value 0.964 | locus YBR171W, strain sec66, stronger effect = lower value 0.963 | locus YBR229C, strain ROT2, stronger effect = lower value 1.01 | locus YBR231C, strain swc5, stronger effect = lower value 0.995 | locus YBR279W, strain paf1, stronger effect = lower value 0.973 | locus YCL011C, strain gbp2, stronger effect = lower value 0.949 | locus YCL016C, strain dcc1, stronger effect = lower value 0.937 | locus YCL029C, strain bik1, stronger effect = lower value 0.999 | locus YCL061C, strain MRC1, stronger effect = lower value 0.968 | locus YCL069W, strain vba3, stronger effect = lower value 0.974 | locus YCR088W, strain abp1, stronger effect = lower value 0.979 | locus YDL005C, strain med2, stronger effect = lower value 0.982 | locus YDL035C, strain GPR1, stronger effect = lower value 0.973 | locus YDL040C, strain nat1, stronger effect = lower value 0.979 | locus YDL074C, strain BRE1, stronger effect = lower value 0.977 | locus YDL101C, strain DUN1, stronger effect = lower value 1.02 | locus YDL185W, strain tfp1, stronger effect = lower value 0.992 | locus YDL192W, strain arf1, stronger effect = lower value 0.989 | locus YDR001C, strain nth1, stronger effect = lower value 0.982 | locus YDR069C, strain doa4, stronger effect = lower value 1.01 | locus YDR101C, strain arx1, stronger effect = lower value 1 | locus YDR137W, strain rgp1, stronger effect = lower value 0.948 | locus YDR150W, strain NUM1, stronger effect = lower value 0.991 | locus YDR159W, strain sac3, stronger effect = lower value 1 | locus YDR162C, strain NBP2, stronger effect = lower value 0.997 | locus YDR195W, strain ref2 0.984 | locus YDR297W, strain sur2, stronger effect = lower value 0.977 | locus YDR318W, strain mcm21, stronger effect = lower value 0.998 | locus YDR334W, strain swr1, stronger effect = lower value 0.976 | locus YDR335W, strain msn5, stronger effect = lower value 0.983 | locus YDR388W, stronger effect = lower value 0.984 | locus YDR392W, strain spt3, stronger effect = lower value 0.744 | locus YDR502C, strain sam2, stronger effect = lower value 0.973 | locus YEL003W, strain gim4, stronger effect = lower value 1 | locus YEL037C, strain rad23, stronger effect = lower value 0.977 | locus YEL061C, strain CIN8 (second series), stronger effect = lower value 0.985 | locus YEL061C, strain CIN8, stronger effect = lower value 1.01 | locus YER015W, strain faa2, stronger effect = lower value 0.975 | locus YER016W, strain bim1, stronger effect = lower value 0.996 | locus YER110C, stronger effect = lower value 0.987 | locus YER111C, strain swi4, stronger effect = lower value 0.965 | locus YER155C, strain BEM2 (second series), stronger effect = lower value 0.996 | locus YER155C, strain BEM2, stronger effect = lower value 1.03 | locus YER167W, strain BCK2, stronger effect = lower value 1.02 | locus YFR010W, strain ubp6, stronger effect = lower value 0.974 | locus YGL078C, strain dbp3, stronger effect = lower value 0.997 | locus YGL086W, strain mad1, stronger effect = lower value 0.991 | locus YGL167C, strain pmr1, stronger effect = lower value 0.978 | locus YGL173C, strain kem1, stronger effect = lower value 0.984 | locus YGL227W, strain vid30, stronger effect = lower value 0.974 | locus YGL240W, strain doc1, stronger effect = lower value 0.963 | locus YGL248W, strain PDE1, stronger effect = lower value 0.97 | locus YGL253W, strain hxk2, stronger effect = lower value 0.965 | locus YGR135W, strain pre9, stronger effect = lower value 0.907 | locus YGR252W, strain gcn5, stronger effect = lower value 0.797 | locus YHR013C, strain ard1, stronger effect = lower value 0.888 | locus YHR027C, strain rpn1, stronger effect = lower value 0.999 | locus YHR030C, strain SLT2, stronger effect = lower value 0.94 and 0.998 | locus YHR079C, strain IRE1 (second series), stronger effect = lower value 0.997 | locus YHR079C, strain IRE1, stronger effect = lower value 0.975 | locus YHR094C, strain hxt1, stronger effect = lower value 0.997 | locus YHR129C, strain ARP1, stronger effect = lower value 1 | locus YHR142W, strain chs7, stronger effect = lower value 0.915 | locus YHR200W, strain rpn10, stronger effect = lower value 0.991 | locus YIL066C, strain RNR3, stronger effect = lower value 0.979 | locus YIL073C, strain SPO22, stronger effect = lower value 0.898 | locus YIL125W, strain kgd1, stronger effect = lower value 0.99 | locus YIR030C, strain dcg1, stronger effect = lower value 1 | locus YJL092W, strain hpr5, stronger effect = lower value 0.974 | locus YJL095W, strain BCK1 (second series), stronger effect = lower value 0.98 | locus YJL115W, strain asf1, stronger effect = lower value 0.954 | locus YJL129C, strain trk1, stronger effect = lower value 0.962 | locus YJL134W, strain LCB3, stronger effect = lower value 1.01 | locus YJL154C, strain vps35, stronger effect = lower value 0.983 | locus YJL164C, strain tpk1, stronger effect = lower value 0.966 | locus YJL166W, strain qcr8, stronger effect = lower value 0.931 | locus YJL168C, strain set2, stronger effect = lower value 0.993 | locus YJL187C, strain SWE1 (second series), stronger effect = lower value 0.954
0.748 (active) and 1 (inactive): locus YJL095W, strain BCK1, stronger effect = lower value
